# Of roughly 8,800 targets only a part is listed; those with a hit were picked by preference. About 0.5% of all pairs of compound and target were hits.
# Compound: Cn1cc(CNCC2CCN(c3ncc(C(=O)NO)cn3)CC2)c2ccccc21 [quisinostat]
# Assay: log2 fold change, soluble protein after heating vs DMSO (PISA); higher = thermal stabilisation; K562 lysate, 10 uM; active = over 0.2 and 3.5 SD of the protein, either way, in both replicates (recomputed)
# Summary of the method: (§1)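 Pellets of K562 cells were dounce-homogenised in PBS pH 7.4 with 1 mM MgCl2, and the crude extract was held at 1 mg/mL protein for a 30 min treatment with 10 μM compound. Aliquots were heated for 3 min over 48°C-58°C and pooled before NP-40 was added to 0.5% at 4°C. The supernatant from 21,000xg for 90 min was quantified by TMTpro 16plex LC-MS/MS with channel sums equalised. Values are reported from duplicates as log-two fold change in thermal stability relative to solvent controls.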
# Sequence of UniProt Q96DW6 (Q96DW6 whole entry, looked up): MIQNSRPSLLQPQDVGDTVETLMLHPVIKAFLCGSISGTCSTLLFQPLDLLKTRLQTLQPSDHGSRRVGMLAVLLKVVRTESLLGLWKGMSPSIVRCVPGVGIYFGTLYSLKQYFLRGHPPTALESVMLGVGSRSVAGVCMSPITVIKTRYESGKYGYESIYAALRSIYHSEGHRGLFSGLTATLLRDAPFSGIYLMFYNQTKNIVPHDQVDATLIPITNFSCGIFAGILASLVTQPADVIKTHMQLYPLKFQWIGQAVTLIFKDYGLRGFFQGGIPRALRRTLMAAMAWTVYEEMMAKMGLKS
# Sequence of UniProt P49281 (P49281 whole entry, looked up): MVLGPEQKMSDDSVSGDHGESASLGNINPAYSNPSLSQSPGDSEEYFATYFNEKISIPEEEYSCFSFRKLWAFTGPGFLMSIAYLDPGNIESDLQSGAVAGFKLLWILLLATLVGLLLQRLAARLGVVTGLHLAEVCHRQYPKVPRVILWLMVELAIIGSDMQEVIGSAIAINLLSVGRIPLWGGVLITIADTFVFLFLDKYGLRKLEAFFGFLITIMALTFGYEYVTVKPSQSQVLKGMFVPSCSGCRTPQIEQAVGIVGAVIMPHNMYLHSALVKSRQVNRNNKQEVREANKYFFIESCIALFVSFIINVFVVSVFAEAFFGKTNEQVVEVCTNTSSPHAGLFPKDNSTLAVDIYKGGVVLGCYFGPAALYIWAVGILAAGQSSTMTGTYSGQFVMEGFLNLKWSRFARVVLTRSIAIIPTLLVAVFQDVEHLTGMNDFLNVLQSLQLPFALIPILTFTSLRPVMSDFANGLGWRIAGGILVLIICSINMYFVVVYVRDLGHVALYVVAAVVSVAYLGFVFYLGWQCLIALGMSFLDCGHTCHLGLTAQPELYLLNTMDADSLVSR
# Sequence of UniProt Q8NHG7 (Q8NHG7 whole entry, looked up): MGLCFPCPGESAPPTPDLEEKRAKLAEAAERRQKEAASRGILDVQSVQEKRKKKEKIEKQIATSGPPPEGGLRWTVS
# Sequence of UniProt P08047 (P08047 whole entry, looked up): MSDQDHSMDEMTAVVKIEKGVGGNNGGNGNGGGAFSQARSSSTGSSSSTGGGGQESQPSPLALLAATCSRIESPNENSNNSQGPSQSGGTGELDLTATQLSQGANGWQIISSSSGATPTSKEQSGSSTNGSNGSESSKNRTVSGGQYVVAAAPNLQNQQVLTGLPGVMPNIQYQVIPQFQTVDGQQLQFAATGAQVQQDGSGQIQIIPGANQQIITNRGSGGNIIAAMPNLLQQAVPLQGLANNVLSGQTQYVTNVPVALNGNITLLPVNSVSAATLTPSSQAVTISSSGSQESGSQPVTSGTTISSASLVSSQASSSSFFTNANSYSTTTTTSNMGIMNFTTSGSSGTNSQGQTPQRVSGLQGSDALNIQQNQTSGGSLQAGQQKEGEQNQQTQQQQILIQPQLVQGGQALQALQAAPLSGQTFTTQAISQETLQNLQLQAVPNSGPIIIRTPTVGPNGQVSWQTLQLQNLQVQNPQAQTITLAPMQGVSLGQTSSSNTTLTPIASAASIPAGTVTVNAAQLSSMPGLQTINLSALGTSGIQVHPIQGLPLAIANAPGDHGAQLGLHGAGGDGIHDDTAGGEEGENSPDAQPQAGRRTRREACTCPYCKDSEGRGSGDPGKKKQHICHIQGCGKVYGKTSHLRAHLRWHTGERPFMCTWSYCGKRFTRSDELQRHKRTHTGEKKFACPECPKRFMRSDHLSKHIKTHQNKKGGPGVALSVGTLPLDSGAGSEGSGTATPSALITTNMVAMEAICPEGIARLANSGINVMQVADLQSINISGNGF
# Sequence of UniProt O95793 (O95793 whole entry, looked up): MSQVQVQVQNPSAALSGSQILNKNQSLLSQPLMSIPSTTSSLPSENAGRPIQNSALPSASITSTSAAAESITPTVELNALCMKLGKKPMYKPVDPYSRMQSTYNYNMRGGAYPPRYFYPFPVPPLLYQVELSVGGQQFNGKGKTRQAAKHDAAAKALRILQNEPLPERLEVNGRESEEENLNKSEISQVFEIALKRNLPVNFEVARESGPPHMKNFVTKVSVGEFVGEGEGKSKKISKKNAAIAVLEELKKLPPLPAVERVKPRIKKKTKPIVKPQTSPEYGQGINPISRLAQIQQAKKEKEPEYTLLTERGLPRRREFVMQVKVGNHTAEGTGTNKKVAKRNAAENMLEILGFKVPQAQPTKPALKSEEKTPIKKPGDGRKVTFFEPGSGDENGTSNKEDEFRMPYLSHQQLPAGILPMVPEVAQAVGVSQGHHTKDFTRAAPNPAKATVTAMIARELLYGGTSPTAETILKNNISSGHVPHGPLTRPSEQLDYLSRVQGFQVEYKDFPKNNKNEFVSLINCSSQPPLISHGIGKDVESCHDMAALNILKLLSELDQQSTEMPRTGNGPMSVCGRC
# Sequence of UniProt Q96BD8 (Q96BD8 whole entry, looked up): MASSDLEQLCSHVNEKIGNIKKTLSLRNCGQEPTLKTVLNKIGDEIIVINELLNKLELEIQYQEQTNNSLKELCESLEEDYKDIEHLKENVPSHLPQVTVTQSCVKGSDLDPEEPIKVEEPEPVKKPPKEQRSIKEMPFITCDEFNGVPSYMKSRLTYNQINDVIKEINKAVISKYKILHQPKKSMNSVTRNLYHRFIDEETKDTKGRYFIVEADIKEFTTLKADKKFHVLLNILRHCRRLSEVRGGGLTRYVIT
# Sequence of UniProt Q16594 (Q16594 whole entry, looked up): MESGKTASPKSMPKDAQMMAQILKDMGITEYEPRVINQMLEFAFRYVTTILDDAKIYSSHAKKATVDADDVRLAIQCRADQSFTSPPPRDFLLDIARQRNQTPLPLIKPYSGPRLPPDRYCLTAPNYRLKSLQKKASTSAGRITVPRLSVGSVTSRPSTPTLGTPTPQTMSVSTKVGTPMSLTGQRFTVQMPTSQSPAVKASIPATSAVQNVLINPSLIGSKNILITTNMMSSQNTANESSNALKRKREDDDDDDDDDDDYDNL
# Sequence of UniProt Q9UPR3 (Q9UPR3 whole entry, looked up): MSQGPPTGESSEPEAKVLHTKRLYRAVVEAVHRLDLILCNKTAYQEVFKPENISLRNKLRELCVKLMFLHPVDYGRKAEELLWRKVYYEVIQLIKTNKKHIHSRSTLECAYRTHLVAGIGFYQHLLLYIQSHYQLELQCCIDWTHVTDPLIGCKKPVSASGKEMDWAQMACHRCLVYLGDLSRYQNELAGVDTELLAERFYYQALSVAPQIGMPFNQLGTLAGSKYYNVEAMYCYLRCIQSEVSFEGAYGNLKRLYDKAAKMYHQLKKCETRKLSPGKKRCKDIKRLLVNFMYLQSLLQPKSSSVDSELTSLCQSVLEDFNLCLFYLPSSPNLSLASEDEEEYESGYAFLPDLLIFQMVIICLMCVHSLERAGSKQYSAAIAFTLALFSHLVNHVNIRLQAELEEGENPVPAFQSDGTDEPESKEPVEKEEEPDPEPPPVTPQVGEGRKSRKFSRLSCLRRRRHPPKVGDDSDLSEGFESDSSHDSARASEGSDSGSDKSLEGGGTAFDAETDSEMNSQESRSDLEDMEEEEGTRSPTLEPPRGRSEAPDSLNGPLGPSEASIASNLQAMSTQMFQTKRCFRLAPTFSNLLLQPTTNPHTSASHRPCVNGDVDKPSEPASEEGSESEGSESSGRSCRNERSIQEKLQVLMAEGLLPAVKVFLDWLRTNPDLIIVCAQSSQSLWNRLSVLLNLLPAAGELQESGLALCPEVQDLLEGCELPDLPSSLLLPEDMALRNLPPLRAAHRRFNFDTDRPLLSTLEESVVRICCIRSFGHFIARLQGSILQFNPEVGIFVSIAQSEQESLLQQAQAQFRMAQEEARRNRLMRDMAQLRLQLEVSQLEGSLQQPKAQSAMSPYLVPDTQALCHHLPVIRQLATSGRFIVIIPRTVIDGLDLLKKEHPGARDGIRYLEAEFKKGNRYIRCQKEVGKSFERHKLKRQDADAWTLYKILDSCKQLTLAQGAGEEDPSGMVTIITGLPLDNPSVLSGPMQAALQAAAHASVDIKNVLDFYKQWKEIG
# Sequence of UniProt Q9H2D1 (Q9H2D1 whole entry, looked up): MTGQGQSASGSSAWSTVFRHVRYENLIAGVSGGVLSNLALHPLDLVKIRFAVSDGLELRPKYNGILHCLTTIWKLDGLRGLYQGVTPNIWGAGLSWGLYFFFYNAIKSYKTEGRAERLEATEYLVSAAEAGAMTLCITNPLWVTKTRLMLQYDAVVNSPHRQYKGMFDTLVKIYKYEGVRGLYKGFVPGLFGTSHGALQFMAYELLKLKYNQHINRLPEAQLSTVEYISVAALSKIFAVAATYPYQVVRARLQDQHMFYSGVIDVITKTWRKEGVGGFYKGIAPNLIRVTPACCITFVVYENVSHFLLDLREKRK
# Sequence of UniProt Q13573 (Q13573 whole entry, looked up): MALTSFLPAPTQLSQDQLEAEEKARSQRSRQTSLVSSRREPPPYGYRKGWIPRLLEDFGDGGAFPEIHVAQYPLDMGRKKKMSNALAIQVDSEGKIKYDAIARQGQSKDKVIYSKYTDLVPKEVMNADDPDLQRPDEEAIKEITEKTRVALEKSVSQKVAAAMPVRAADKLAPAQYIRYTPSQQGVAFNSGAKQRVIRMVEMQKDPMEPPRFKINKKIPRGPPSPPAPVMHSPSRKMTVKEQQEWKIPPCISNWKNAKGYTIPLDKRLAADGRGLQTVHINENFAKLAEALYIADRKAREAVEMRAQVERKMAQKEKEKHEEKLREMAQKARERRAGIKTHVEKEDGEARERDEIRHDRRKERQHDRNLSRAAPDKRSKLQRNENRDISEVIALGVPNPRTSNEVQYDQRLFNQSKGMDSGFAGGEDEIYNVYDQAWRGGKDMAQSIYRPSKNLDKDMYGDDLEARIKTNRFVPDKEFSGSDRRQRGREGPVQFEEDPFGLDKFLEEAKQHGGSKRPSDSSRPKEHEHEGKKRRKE
# Sequence of UniProt Q9NP77 (Q9NP77 whole entry, looked up): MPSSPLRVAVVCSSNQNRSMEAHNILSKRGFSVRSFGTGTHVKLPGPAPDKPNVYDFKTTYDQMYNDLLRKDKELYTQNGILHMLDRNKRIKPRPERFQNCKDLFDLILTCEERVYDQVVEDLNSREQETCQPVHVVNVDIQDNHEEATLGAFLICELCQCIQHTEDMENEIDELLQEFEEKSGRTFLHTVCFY
row,Target,log2 fold change
1,SLC11A2 isoform 3 (UniProt P49281),-0.112 (inactive)
2,SLC12A6 (UniProt Q9UHW9),-0.013 (inactive)
3,TAF9 (UniProt Q16594),-0.055 (inactive)
4,SKA1 (UniProt Q96BD8),-0.104 (inactive)
5,SMTN isoform 6 (UniProt P53814),-0.065 (inactive)
6,SHC1 isoform 6 (UniProt P29353),0.022 (inactive)
7,SPIRE1 (UniProt Q08AE8),-0.186 (inactive)
8,SNW1 (UniProt Q13573),0.012 (inactive)
9,SLC25A32 (UniProt Q9H2D1),-0.015 (inactive)
10,TARBP2 (UniProt Q15633),-0.106 (inactive)
11,SYNE2 isoform 2 (UniProt Q8WXH0),-0.176 (inactive)
12,SMG5 (UniProt Q9UPR3),0.013 (inactive)
13,SH3GL3 isoform 3 (UniProt Q99963),-0.033 (inactive)
14,STAU1 (UniProt O95793),0.003 (inactive)
15,SMARCAD1 isoform 2 (UniProt Q9H4L7),-0.054 (inactive)
16,SLC25A36 (UniProt Q96CQ1),0.045 (inactive)

row,Target,log2 fold change
1,SMARCA4 (UniProt P51532),-0.029 (inactive)
2,SP1 (UniProt P08047),0.055 (inactive)
3,SMG1 (UniProt Q96Q15),-0.05 (inactive)
4,SPHK1 isoform 2 (UniProt Q9NYA1),0.084 (inactive)
5,SMC1B isoform 3 (UniProt Q8NDV3),0.004 (inactive)
6,SMG7 (UniProt Q92540),0.062 (inactive)
7,SLC25A38 (UniProt Q96DW6),-0.068 (inactive)
8,SMC3 (UniProt Q9UQE7),0.023 (inactive)
9,SVIP (UniProt Q8NHG7),0.034 (inactive)
10,STK24 (UniProt B4DR80),-0.019 (inactive)
11,SPC25 (UniProt Q9HBM1),-0.019 (inactive)
12,SPATS2 (UniProt Q86XZ4),0.144 (inactive)
13,SLC26A6 (UniProt Q9BXS9),0.006 (inactive)
14,SRP54 (UniProt P61011),0.048 (inactive)
15,SSB (UniProt E7ERC4),-0.198 (inactive)
16,SSU72 (UniProt Q9NP77),-0.002 (inactive)

# Compound: Cn1cncc1[C@@](N)(c1ccc(Cl)cc1)c1ccc2c(c1)c(-c1cccc(Cl)c1)cc(=O)n2C [tipifarnib]
# Assay: as above
# Summary of the method: as §1
row,Target,log2 fold change
1,SLC11A2 isoform 3 (UniProt P49281),-0.089 (inactive)
2,SLC12A6 (UniProt Q9UHW9),0.012 (inactive)
3,TAF9 (UniProt Q16594),-0.029 (inactive)
4,SKA1 (UniProt Q96BD8),0.039 (inactive)
5,SMTN isoform 6 (UniProt P53814),-0.019 (inactive)
6,SHC1 isoform 6 (UniProt P29353),0.006 (inactive)
7,SPIRE1 (UniProt Q08AE8),0.055 (inactive)
8,SNW1 (UniProt Q13573),0.009 (inactive)
9,SLC25A32 (UniProt Q9H2D1),0.016 (inactive)
10,TARBP2 (UniProt Q15633),-0.067 (inactive)
11,SYNE2 isoform 2 (UniProt Q8WXH0),0.005 (inactive)
12,SMG5 (UniProt Q9UPR3),-0.115 (inactive)
13,SH3GL3 isoform 3 (UniProt Q99963),0.029 (inactive)
14,STAU1 (UniProt O95793),-0.009 (inactive)
15,SMARCAD1 isoform 2 (UniProt Q9H4L7),-0.025 (inactive)
16,SLC25A36 (UniProt Q96CQ1),-0.119 (inactive)

row,Target,log2 fold change
1,SMARCA4 (UniProt P51532),-0.018 (inactive)
2,SP1 (UniProt P08047),-0.031 (inactive)
3,SMG1 (UniProt Q96Q15),-0.028 (inactive)
4,SPHK1 isoform 2 (UniProt Q9NYA1),-0.058 (inactive)
5,SMC1B isoform 3 (UniProt Q8NDV3),0.008 (inactive)
6,SMG7 (UniProt Q92540),-0.072 (inactive)
7,SLC25A38 (UniProt Q96DW6),-0.061 (inactive)
8,SMC3 (UniProt Q9UQE7),0.002 (inactive)
9,SVIP (UniProt Q8NHG7),0.004 (inactive)
10,STK24 (UniProt B4DR80),0.007 (inactive)
11,SPC25 (UniProt Q9HBM1),0 (inactive)
12,SPATS2 (UniProt Q86XZ4),0.013 (inactive)
13,SLC26A6 (UniProt Q9BXS9),0.05 (inactive)
14,SRP54 (UniProt P61011),-0.047 (inactive)
15,SSB (UniProt E7ERC4),0.171 (inactive)
16,SSU72 (UniProt Q9NP77),0.02 (inactive)

# Compound: NC(=O)Nc1cc(-c2cccc(F)c2)sc1C(=O)N[C@H]1CCCNC1
# Assay: as above
# Summary of the method: as §1
row,Target,log2 fold change
1,SLC11A2 isoform 3 (UniProt P49281),0.055 (inactive)
2,SLC12A6 (UniProt Q9UHW9),-0.001 (inactive)
3,TAF9 (UniProt Q16594),0.013 (inactive)
4,SKA1 (UniProt Q96BD8),0.038 (inactive)
5,SMTN isoform 6 (UniProt P53814),0.021 (inactive)
6,SHC1 isoform 6 (UniProt P29353),-0.036 (inactive)
7,SPIRE1 (UniProt Q08AE8),-0.032 (inactive)
8,SNW1 (UniProt Q13573),-0.016 (inactive)
9,SLC25A32 (UniProt Q9H2D1),0.023 (inactive)
10,TARBP2 (UniProt Q15633),0.065 (inactive)
11,SYNE2 isoform 2 (UniProt Q8WXH0),-0.043 (inactive)
12,SMG5 (UniProt Q9UPR3),0.097 (inactive)
13,SH3GL3 isoform 3 (UniProt Q99963),0.075 (inactive)
14,STAU1 (UniProt O95793),0.037 (inactive)
15,SMARCAD1 isoform 2 (UniProt Q9H4L7),0.016 (inactive)
16,SLC25A36 (UniProt Q96CQ1),-0.08 (inactive)

row,Target,log2 fold change
1,SMARCA4 (UniProt P51532),0.043 (inactive)
2,SP1 (UniProt P08047),-0.02 (inactive)
3,SMG1 (UniProt Q96Q15),0.061 (inactive)
4,SPHK1 isoform 2 (UniProt Q9NYA1),-0.028 (inactive)
5,SMC1B isoform 3 (UniProt Q8NDV3),-0.014 (inactive)
6,SMG7 (UniProt Q92540),0.054 (inactive)
7,SLC25A38 (UniProt Q96DW6),-0.019 (inactive)
8,SMC3 (UniProt Q9UQE7),0 (inactive)
9,SVIP (UniProt Q8NHG7),-0.095 (inactive)
10,STK24 (UniProt B4DR80),0.187 (inactive)
11,SPC25 (UniProt Q9HBM1),-0.01 (inactive)
12,SPATS2 (UniProt Q86XZ4),-0.107 (inactive)
13,SLC26A6 (UniProt Q9BXS9),0.033 (inactive)
14,SRP54 (UniProt P61011),-0.001 (inactive)
15,SSB (UniProt E7ERC4),0.152 (inactive)
16,SSU72 (UniProt Q9NP77),-0.021 (inactive)

# Reference: the supplement of paper PMC10849652
